Records with an inconclusive call do not appear. The source made the active and inactive calls. Rule for the calls: active = hit-call score of the fitted dose curve at least 0.9, where 1 is the maximum; inconclusive = response in the unintended direction; inactive = score below 0.9.

The target of the test is human Checkpoint Kinase 1 (CHK1), CHEK1 (gene 1111) (UniProt O14757). Nature of the test: NVS_ENZ_hCHK1: NovaScreen (NVS) Enzymatic Assay for human Checkpoint Kinase 1 (CHK1). The protocol: NVS_ENZ_hCHK1 is a biochemical, single-readout assay that uses extracted gene-proteins in a cell-free assay. Measurements were taken 1 hour after chemical dosing in a 96-well plate.NVS_ENZ_hCHK1 is one of one assay component(s) measured or calculated from the NVS_ENZ_hCHK1 assay. It is designed to make measurements of enzyme activity, a form of enzyme reporter, as detected with fluorescence intensity signals by Fluorescence and electrophoretic mobility shift technology.Data from the assay component NVS_ENZ_hCHK1 was analyzed into 1 assay endpoint. This assay endpoint, NVS_ENZ_hCHK1, was analyzed in the positive analysis fitting direction relative to DMSO as the negative control and baseline of activity. Using a type of enzyme reporter, loss-of-signal activity can be used to understand changes in the enzymatic activity as they relate to the gene CHEK1. Furthermore, this assay endpoint can be referred to as a primary readout, because this assay has produced multiple assay endpoints where this one serves a enzymatic activity function. To generalize the intended target to other relatable targets, this assay endpoint is annotated to the kinase intended target family, where the subfamily is serine/threonine kinase. […]
human Checkpoint Kinase 1 (CHK1), CHEK1 (gene 1111), sequence (O14757 whole entry, looked up): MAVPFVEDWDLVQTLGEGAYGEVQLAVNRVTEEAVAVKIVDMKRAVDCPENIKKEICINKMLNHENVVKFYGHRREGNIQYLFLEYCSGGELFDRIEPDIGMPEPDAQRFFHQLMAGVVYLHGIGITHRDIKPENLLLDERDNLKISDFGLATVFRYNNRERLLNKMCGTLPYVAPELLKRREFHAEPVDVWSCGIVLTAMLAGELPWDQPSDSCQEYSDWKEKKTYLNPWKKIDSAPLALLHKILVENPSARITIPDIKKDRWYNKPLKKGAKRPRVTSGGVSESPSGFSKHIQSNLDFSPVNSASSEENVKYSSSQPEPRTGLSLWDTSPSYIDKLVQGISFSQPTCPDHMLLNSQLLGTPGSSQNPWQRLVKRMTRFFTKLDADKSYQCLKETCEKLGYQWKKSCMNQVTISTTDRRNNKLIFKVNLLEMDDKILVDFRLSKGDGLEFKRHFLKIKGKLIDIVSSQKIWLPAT
Consider `N#Cc1c(Cl)c(Cl)c(Cl)c(C#N)c1Cl`, for which the outcome was inactive.

The values above are taken from PubChem BioAssay AID2283134 (EPA ToxCast).
